Compounds without any hit were thinned out: in the full panel of roughly 83,000, 20% have a hit.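 Interpretation: 100, growth as untreated; towards 0, rising growth inhibition; 0, no net growth; 0 to -100, cell death. Compounds scoring below 10 were considered active.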 Unmarked numbers belong to inactive results. The source made the active and inactive calls.

Here are results for 14 compounds from PubChem BioAssay (NCI).

Common to all, as to assay: NCI-60 one-dose screen, 48 h (100 = growth as untreated, 0 = no growth, -100 = all killed)
One assay relates to T-47D breast. The note with it: 10 µM unless noted.
In a further assay the test system is BT-549 breast. The note with it: 10 µM unless noted.
Another assay relates to MDA-MB-435 melanoma. The note with it: 10 µM unless noted.
The subject of the next assay is SW-620 colon. The note with it: 10 µM unless noted.
The test system of a further assay is MCF7 breast. The note with it: 10 µM unless noted.
Another assay relates to HCT-116 colon. The note with it: 10 µM unless noted.
For another assay, the system named is HCC-2998 colon. The note with it: 10 µM.
The subject of the next assay is KM12 colon. The note with it: 10 µM unless noted.

As to `COc1cc2c(Oc3ccc(NC(=O)C4(C(=O)Nc5ccc(F)cc5)CC4)cc3F)ccnc2cc1OCCCN1CCOCC1`, the growth with T-47D breast was 0.289% (active); in the assay with BT-549 breast, 17.8%; with MDA-MB-435 melanoma, -75.1% (active); with SW-620 colon it was -31.4% (active); with MCF7 breast it was -22.2% (active); with HCT-116 colon, -61.2% (active). Moreover, the growth is 7.76% (active) with HCC-2998 colon and 0.619% (active) with KM12 colon.

As for `CC(C)(C)OC(=O)N1CCC(O)[C@@H](O[Si](c2ccccc2)(c2ccccc2)C(C)(C)C)[C@H]1/C=C/c1ccccc1` (some centres not stated), the growth in the assay with T-47D breast was 21.4%; in the assay on BT-549 breast it was 63%; in the assay with MDA-MB-435 melanoma, 57.4%; with SW-620 colon, 50.9%; with MCF7 breast it was 36.6%; in the assay on HCT-116 colon it was 24.9%. The growth with HCC-2998 colon was 44.8%; in the assay on KM12 colon it was 47%.

With `Cc1c(NC(=O)OC[C@@H]2COCCN2)cn2ncnc(Nc3ccc4c(cnn4Cc4cccc(F)c4)c3)c12`, the growth in the assay with T-47D breast was -16.7% (active); with BT-549 breast, 0.365% (active); in the assay on MDA-MB-435 melanoma it was 2.07% (active); in the assay on SW-620 colon it was 1.74% (active); in the assay on MCF7 breast, 1.5% (active); with HCT-116 colon it was 0.842% (active). Moreover, the growth with HCC-2998 colon was 3.83% (active); in the assay on KM12 colon, 8.03% (active).

In the case of `CCCCn1c(C)nc2cc(Nc3nc(N4CCCCC4)nc4nc[nH]c34)ccc21`, the growth with T-47D breast was 6.78% (active); with BT-549 breast, 18%; with MDA-MB-435 melanoma, 37.4%; in the assay on SW-620 colon, 79%; with MCF7 breast, 32.5%; in the assay with HCT-116 colon, 48.8%. For the same compound, the growth in the assay with HCC-2998 colon is 66.2%; with KM12 colon it was 38.1%.

Take `O=C(O)c1ccc(Nc2ncc3c(n2)-c2ccc(Cl)cc2C(c2c(F)cccc2F)=NC3)cc1`: the growth in the assay on T-47D breast is 47.5%; with BT-549 breast it was 57.1%; in the assay on MDA-MB-435 melanoma it was 70.7%; with SW-620 colon it was 35.4%; in the assay with MCF7 breast, 49.3%; in the assay on HCT-116 colon, 43.6%. In addition, the results for the growth in the assay with HCC-2998 colon and in the assay on KM12 colon were 78.5% and 28.3%, respectively.

`COC(=O)C1CCc2sc3ncnc(Nc4cn[nH]c4C(=O)Nc4ccc(CN5CCN(C)CC5)cc4)c3c21` (configuration not stated): the growth was 17.8% with T-47D breast; -0.677% (active) with BT-549 breast; 22.3% with MDA-MB-435 melanoma; -10.9% (active) in the assay with SW-620 colon; 4.8% (active) with MCF7 breast; 3.34% (active) in the assay with HCT-116 colon. Moreover, the growth in the assay with HCC-2998 colon was 27.2%; with KM12 colon, 9.84% (active).

On to `CC(CCCC(=O)O)c1ccoc1` (configuration not stated), for which the growth in the assay on T-47D breast is 89.6%; in the assay with BT-549 breast it was 108%; in the assay with MDA-MB-435 melanoma it was 107%; with SW-620 colon, 110%; in the assay with MCF7 breast, 94.1%; in the assay with HCT-116 colon it was 101%. Besides, the growth in the assay on HCC-2998 colon is 96.7%; in the assay with KM12 colon, 98.7%.

For the compound `O=c1nc2c(-c3nc4ccccc4s3)n[nH]n2c2sc3c(c12)CCCC3`, the growth with T-47D breast was 78.9%; in the assay with BT-549 breast it was 94.1%; in the assay on MDA-MB-435 melanoma, 110%; in the assay with SW-620 colon, 100%; in the assay with MCF7 breast it was 89.1%; in the assay on HCT-116 colon it was 89.1%. Further, the growth was 103% in the assay with HCC-2998 colon and 96.7% in the assay on KM12 colon.

`COc1ccc(-c2nocc2-c2cc(OC)c(OC)c(OC)c2)cc1`: the growth in the assay on T-47D breast was 39.6%; with BT-549 breast it was 48.5%; with MDA-MB-435 melanoma, -54.4% (active); in the assay with SW-620 colon, 21.4%; in the assay on MCF7 breast it was 24.3%; in the assay on HCT-116 colon, 6.36% (active). Further, the figures for the growth in the assay on HCC-2998 colon and in the assay on KM12 colon were 13.4% and 12.4%, respectively.

In the case of `COC(=O)[C@@H](C)CNS(=O)(=O)N(c1cc(C(F)(F)F)cc(C(F)(F)F)c1)C1CCN(Cc2ccc(F)cc2)CC1`, the growth in the assay with T-47D breast was 31.1%; in the assay on BT-549 breast it was 89.6%; with MDA-MB-435 melanoma it was 76.8%; in the assay with SW-620 colon, 73.9%; in the assay on MCF7 breast it was 48.7%; with HCT-116 colon it was 43.4%. Moreover, the growth in the assay with HCC-2998 colon is -65.3% (active); in the assay with KM12 colon it was 51%.

Turning to `CN1CCN(CC(=O)Nc2ccc(-c3nc4ccccc4s3)cc2)CC1`, the growth was 54.1% with T-47D breast; 80.7% with BT-549 breast; 25.4% in the assay on MDA-MB-435 melanoma; 102% in the assay on SW-620 colon; 36.8% in the assay with MCF7 breast; 70.9% with HCT-116 colon. Moreover, the growth with HCC-2998 colon was 77.3%; with KM12 colon it was 85.6%.

For `Cn1ccnc1C(=O)/C=C/c1ccc(CC(=O)Nc2ccc(S(F)(F)(F)(F)F)cc2)cc1`, the growth with T-47D breast is -7.73% (active); in the assay with BT-549 breast, -50.6% (active); in the assay with MDA-MB-435 melanoma, 15.1%; in the assay on SW-620 colon, 3.88% (active); with MCF7 breast it was 10.2%; in the assay on HCT-116 colon, -63.5% (active). Besides, the growth with HCC-2998 colon is -65.1% (active); in the assay on KM12 colon, -56.9% (active).

Regarding `CN(C[C@@H]1COCCO1)S(=O)(=O)Nc1ccc2ccc3ncc(-c4cnn(C)c4)cc3c(=O)c2c1`, the growth in the assay on T-47D breast is 15.9%; with BT-549 breast it was 28.1%; in the assay on MDA-MB-435 melanoma, 44.7%; in the assay with SW-620 colon, 37%; in the assay on MCF7 breast, 36.3%; in the assay on HCT-116 colon, 24.1%. The growth with HCC-2998 colon was 74.1%; in the assay on KM12 colon it was 10.2%.

For the compound `C[C@@H](Oc1cc(-c2cnn(C3CCNCC3)c2)cnc1N)c1c(Cl)ccc(F)c1Cl`, the growth in the assay on T-47D breast is -65.8% (active); in the assay with BT-549 breast it was -42.3% (active); in the assay on MDA-MB-435 melanoma, -90.6% (active); in the assay on SW-620 colon it was -59.9% (active); in the assay with MCF7 breast, -66.1% (active); in the assay on HCT-116 colon it was -73.1% (active). In addition, the growth with HCC-2998 colon is -73.2% (active); in the assay with KM12 colon it was -61.2% (active).
